Source: PubChem BioAssay (EPA / NIEHS)
Inconclusive results are not listed. Calls of active or inactive are those of the source. Rule for the calls, unless noted: active = hit-call score of the fitted dose curve at least 0.9, where 1 is the maximum; inactive = score below 0.9.

Assays:
[1] = CCTE_Mundy_HCI_Cortical_NOG_NeuriteLength: CCTE's Neurite Outgrowth Assay in rat cortical cells for Neurite Length, Mundy Lab (AID 2284213)
Summary of the method: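 Neurite length was read by high-content imaging of βIII-tubulin-labelled neurites in rat primary cortical cultures. Activity was fitted relative to DMSO.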

[2] = CCTE_Mundy_HCI_Cortical_Synap_Neur_Matur_NeuriteLength: CCTE's Synaptogenesis and Neurite Maturation Assay in rat cortical cells for Neurite Length, Mundy Lab (AID 2284214)
Summary of the method: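 Rat primary cortical cultures, AraC added DIV 5, dosed DIV 7 through DIV 12 […]. Fixed, MAP2/synaptophysin immunostained with Hoechst; neurite length by high-content imaging, fitted in positive direction versus DMSO.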

[3] = CCTE_Mundy_HCI_Cortical_Synap_Neur_Matur_NeuriteSpotCountPerNeuron: CCTE's Synaptogenesis and Neurite Maturation Assay in rat cortical cells for Neurite Spot Count per Neuron Count, Mundy Lab (AID 2284215)
Summary of the method: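 Rat primary cortical cells received AraC at DIV 5, then chemicals with a media change at DIV 7, and were fixed at DIV 12. Synaptophysin puncta on MAP2-stained neurites per neuron were counted by high-content imaging, fitted relative to DMSO.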

[4] = CCTE_Mundy_HCI_Cortical_Synap_Neur_Matur_SynapseCount: CCTE's Synaptogenesis and Neurite Maturation Assay in rat cortical cells for Synapse Count, Mundy Lab (AID 2284218)
Summary of the method: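 Rat primary cortical cultures, AraC at DIV 5, chemical dosing DIV 7 to DIV 12 (288.33 h). Fixed cells stained for MAP2, synaptophysin and Hoechst; synapses per neuron counted by high-content imaging, loss of signal versus DMSO.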

[5] = CCTE_Mundy_HCI_Cortical_Synap_Neur_Matur_NeuriteCount: CCTE's Synaptogenesis and Neurite Maturation Assay in rat cortical cells for Neurite Count, Mundy Lab (AID 2284222);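 note: exposure from day 7 to day 12 in vitro with readout at day 12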
Summary of the method: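 Rat primary cortical cells; AraC added at DIV 5, chemicals dosed with media change at DIV 7 through DIV 12. MAP2/synaptophysin/Hoechst immunostaining, high-content imaging of neurite number; fitted relative to DMSO.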

[6] = CCTE_Mundy_HCI_Cortical_Synap_Neur_Matur_CellBodySpotCount: CCTE's Synaptogenesis and Neurite Maturation Assay in rat cortical cells for Cell Body Spot Count, Mundy Lab (AID 2284223)
Summary of the method: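 Rat primary cortical cultures received AraC at DIV 5 to arrest glia, were dosed with chemical at DIV 7 with media change, and were fixed at DIV 12 (288.33 h). Synaptophysin puncta on MAP2-positive cell bodies per neuron were counted by high-content imaging versus DMSO.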

[7] = CCTE_Mundy_HCI_Cortical_NOG_NeuronCount: CCTE's Neurite Outgrowth Assay in rat cortical cells for Neuron Count, Mundy Lab (AID 2284236; active = hit-call score of the fitted dose curve at least 0.9, where 1 is the maximum;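 note: neurons counted by imaging betaIII-tubulin and Hoechst stained cortical cells; cells exposed to compound for about 48 hours before fixation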)
Summary of the method: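 Read-out: neuron number by high-content imaging of betaIII-tubulin (Alexa Fluor-488) and Hoechst-labelled rat primary cortical cells.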

[8] = CCTE_Mundy_HCI_Cortical_NOG_BPCount: CCTE's Neurite Outgrowth Assay in rat cortical cells for Branch Point Count, Mundy Lab (AID 2284237)
Summary of the method: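 Measured 50.33 h after dosing, this morphology endpoint uses rat primary cortical cultures labelled for betaIII-tubulin. Branch points are quantified by high-content imaging, with DMSO as negative control and baseline.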

[9] = CCTE_Mundy_HCI_hNP1_Casp3_7: CCTE's Caspase-Glo 3/7 Assay in human neuroprogenitor cells for Apoptosis, Mundy Lab (AID 2284240)
Summary of the method: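 Luminescent caspase-3/7 readout, 26.5 h post-dose, in human neural progenitor cells from WA09 embryonic stem cells. Cells grew 40–44 h at 37 °C, 5% CO2 before chemical addition. Activity analysed as signal increase over DMSO baseline.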

[10] = CCTE_Mundy_HCI_hNP1_CellTiter: CCTE's Cell Titer-Glo 2 Assay in human neuroprogenitor cells for Viability, Mundy Lab (AID 2284241; active = hit-call score of the fitted dose curve at least 0.9, where 1 is the maximum)
Summary of the method: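 Viability read as luminescent ATP content (CellTiter-Glo, 30 min room temperature) twenty-four hours after dosing, relative to DMSO. Cells: WA09-derived hNP1 neuroprogenitors on poly-L-ornithine/laminin, plated 40 to 44 hours before chemical.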

[11] = CCTE_Mundy_HCI_Cortical_Synap_Neur_Matur_NeuronCount: CCTE's Synaptogenesis and Neurite Maturation Assay in rat cortical cells for Neuron Count, Mundy Lab (AID 2284242; active = hit-call score of the fitted dose curve at least 0.9, where 1 is the maximum)
Summary of the method: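 Rat primary cortical cells, AraC added at DIV 5, dosed with media change from DIV 7 to DIV 12. Fixed, Hoechst-stained and immunolabelled for MAP2 and synaptophysin; neuron number counted by high-content imaging, loss fitted versus DMSO.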

[12] = IUF_NPC2c_oligodendrocyte_migration_120hr: Leibniz Research Institute for Environmental Medicine (IUF) 120-hour Neural Progenitor Cell Migration Assay for Oligodendrocyte Migration (NPC2c) (AID 2284297);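 note: O4-positive oligodendrocyte migration distance divided by radial glia migration distance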
Summary of the method: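 Human fetal cortex-derived neural progenitor spheres (0.3 mm) were plated on poly-D-lysine/laminin in N2 differentiation medium and exposed to 7 concentrations for 120 h, with half-medium renewal at day 3. Oligodendrocyte migration distance was normalized to radial glia migration, relative to DMSO.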

[13] = IUF_NPC2a_radial_glia_migration_120hr: Leibniz Research Institute for Environmental Medicine (IUF) 120-hour Neural Progenitor Cell Migration Assay for Radial Glia Migration (NPC2a) (AID 2284298)
Summary of the method: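 Single 0.3 mm primary human fetal-cortex (GW 16-19) NPC spheres were plated on poly-D-lysine/laminin in N2 differentiation medium and exposed from day 0 for 120 h, half-medium refreshed day 3. Migration distance came from Hoechst nuclei-density imaging, relative to DMSO.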

[14] = IUF_NPC2a_radial_glia_migration_72hr: Leibniz Research Institute for Environmental Medicine (IUF) 72-hour Neural Progenitor Cell Migration Assay for Radial Glia Migration (NPC2a) (AID 2284299)
Summary of the method: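 Human fetal neural progenitor spheres (0.3 mm) plated on poly-D-lysine/laminin in N2 differentiation medium and exposed from day 0 at 7 concentrations; radial glia migration distance from sphere edge measured at 72 h on brightfield images, mean of four directions, vs DMSO.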

[15] = IUF_NPC2b_neuronal_migration_120hr: Leibniz Research Institute for Environmental Medicine (IUF) 120-hour Neural Progenitor Cell Migration Assay for Neuron Migration (NPC2b) (AID 2284300)
Summary of the method: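 Primary human fetal cortex neural progenitor spheres (0.3 mm) plated on poly-D-lysine/laminin in N2 differentiation medium, exposed 120 h with half-medium refresh at day 3. TUBB3-stained neuron distance from sphere core, normalized to radial glia migration, versus DMSO.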

[16] = IUF_NPC3_neuronal_differentiation_120hr: Leibniz Research Institute for Environmental Medicine (IUF) 120-hour Neuronal Differentiation Assay (NPC3) (AID 2284301)
Summary of the method: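 Human fetal (GW 16-19) neural progenitor spheres (0.3 mm) plated on poly-D-lysine/laminin in N2 differentiation medium, exposed 120 h at 37C with half-medium renewal day 3; 7 concentrations. TUBB3+ cells as % of Hoechst nuclei, CNN-identified; DMSO baseline.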

[17] = IUF_NPC4_neurite_length_120hr: Leibniz Research Institute for Environmental Medicine (IUF) 120-hour Neuronal Morphology Assay for Neurite Length (NPC4) (AID 2284302)
Summary of the method: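 Human fetal neural progenitor spheres (0.3 mm) plated on poly-D-lysine/laminin in N2 differentiation medium, exposed from day 0 for 120 h with half-medium refresh at day 3, 37C. Mean neurite length (um) of TUBB3-positive neurons from skeletonized immunostaining images; DMSO ≤0.1%.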

[18] = IUF_NPC4_neurite_area_120hr: Leibniz Research Institute for Environmental Medicine (IUF) 120-hour Neuronal Morphology Assay for Neurite Area (NPC4) (AID 2284305; active = hit-call score of the fitted dose curve at least 0.9, where 1 is the maximum)
Summary of the method: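 Human fetal neural progenitor spheres (0.3 mm) plated on poly-D-lysine/laminin in N2 differentiation medium, exposed 120 h (7 concentrations, DMSO ≤0.1%, half-medium refresh day 3). Fixed, TUBB3 immunostained; mean neurite area per neuron by Omnisphero skeletonization.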

[19] = IUF_NPC2-5_cytotoxicity_72hr: Cytotoxicity Assessment at 72 hours in the Leibniz Research Institute for Environmental Medicine (IUF) Neural Progenitor Cell Migration and Differentiation Assay for Cytotoxicity (NPC2-5) (AID 2284306; active = hit-call score of the fitted dose curve at least 0.9, where 1 is the maximum;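 note: LDH release into supernatant measured by resorufin fluorescence marking membrane damage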)
Summary of the method: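 Human fetal primary neural progenitor spheres (0.3 mm) plated on poly-D-lysine/laminin in N2 differentiation medium, exposed from day 0 at 37C. LDH-dependent resazurin-to-resorufin fluorescence in supernatant at 72 h; 7 concentrations, DMSO at most 0.1%.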

[20] = IUF_NPC2-5_cytotoxicity_120hr: Cytotoxicity Assessment at 120 hours in the Leibniz Research Institute for Environmental Medicine (IUF) Neural Progenitor Cell Migration and Differentiation Assay (NPC2-5) (AID 2284307; active = hit-call score of the fitted dose curve at least 0.9, where 1 is the maximum)
Summary of the method: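 Human fetal neural progenitor spheres (0.3 mm, GW 16-19 cortex) were plated on poly-D-lysine/laminin in N2 differentiation medium and exposed for 120 h, with half-medium refresh at day 3. LDH release into supernatant was read by resorufin fluorescence.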

[21] = IUF_NPC2-5_cell_number_120hr: Cell Number Assessment at 120 hours in the Leibniz Research Institute for Environmental Medicine (IUF) Neural Progenitor Cell Migration and Differentiation Assay (NPC2-5) (AID 2284308);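 note: count of Hoechst-stained nuclei in migration zone around plated human neural progenitor spheres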
Summary of the method: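 Primary human fetal neural progenitor spheres (GW 16-19, 0.3 mm) plated on poly-D-lysine/laminin in N2 differentiation medium, exposed from day 0 for 120 h with half-medium refresh at day 3; Hoechst-positive nuclei counted in migration area versus DMSO control.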

[22] = IUF_NPC1_cytotoxicity_72hr: Cytotoxicity Assessment at 72 hours in the Leibniz Research Institute for Environmental Medicine (IUF) Neural Progenitor Cell Proliferation Assay (NPC1) (AID 2284332; active = hit-call score of the fitted dose curve at least 0.9, where 1 is the maximum;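 note: rising LDH signal means more cytotoxicity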)
Summary of the method: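 Human fetal neural progenitor spheres (0.3 mm) in EGF/FGF proliferation medium, 37C, exposed 72 h without renewal. LDH release in supernatant read by resorufin fluorescence; gain of signal scored relative to dynamic range.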

[23] = CCTE_Mundy_HCI_iCellGluta_NOG_NeuronCount: CCTE's Neurite Outgrowth Assay in iCellGluta cells for Neuron Count, Mundy Lab (AID 2284340; active = hit-call score of the fitted dose curve at least 0.9, where 1 is the maximum;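 note: cells fixed about 48 h after compound addition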)
Summary of the method: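 Neuron count read by automated high-content imaging of Hoechst 33342 and betaIII-tubulin/Alexa Fluor-488 labelling in human iPSC glutamatergic neurons. Activity fitted relative to DMSO.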

[24] = CCTE_Mundy_HCI_iCellGluta_NOG_NeuriteCount: CCTE's Neurite Outgrowth Assay in iCellGluta cells for Neurite Count, Mundy Lab (AID 2284342; active = hit-call score of the fitted dose curve at least 0.9, where 1 is the maximum;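 note: chemical exposure about 48 hours starting 2 hours after plating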)

Measured: outcome

Cc1[nH]n(C)c(=O)c1C(=O)c1ccc(C(F)(F)F)cc1S(C)(=O)=O
inactive: all assays above
